Screen size: about 52,000 compounds; about 4,300 (8.3%) were called active. The sample holds actives, similar compounds and a random draw of the others, so the mix is not that of the screen. Values without a mark were called inactive. No stated cut-off is given here; in the data, active means survival mostly below about 52% (no sharp cut-off); inactive means mostly above about 56%.
These compounds were tested on DeltatarO mutant (assay: growth inhibition of S. aureus wild type versus tarO mutant, primary screen, teichoic acid synthesis inhibitors, RN4220, OD600 (AID 463173)). Conditions: OD600, 18 h, active compounds read low, screened at 18.75 µg/mL (by protocol).

SMILES	survival
C=Cn1cccc1C(=O)O	83%
COc1ccc2c(c1)CCc1sc(NC(=O)c3ccc(Cl)cc3)nc1-2	31% (active)
O=C(/C(=N/O)n1cncn1)c1ccc(Cl)cc1Cl	72%
Cc1cc(=O)n(Cc2ccccc2Cl)c2c1c(C)nn2-c1ccccc1	100%
O=C(CSc1ncc(CO)n1Cc1ccc(F)cc1)NCc1ccco1	126%
COC(=O)c1c(-c2ccc(Cl)cc2)noc1N1CCN(c2cccc(C)c2C)CC1	79%
CCn1c2ccccc2c2cc(CN3CCN(Cc4ccc(Br)cc4)CC3)ccc21	-1% (active)
COc1ccc(Cn2ccc3nc(C)c(C(=O)Nc4ccc(OC(F)(F)F)cc4)cc3c2=O)cc1	92%
CCOC(=O)c1cc(-c2ccccc2)n(-c2cccc(C(=O)Nc3ccc(F)c(F)c3)c2)c1C	87%
Cn1cc(C(=O)NCc2ccccc2)c(=O)c2cc(S(=O)(=O)N3CCCCCC3)ccc21	118%
CCN(C(=O)c1cc2c(=O)oc3ccccc3c2s1)c1cccc(C(F)(F)F)c1	145%
Cc1ccc(OCCSc2nc3ccc(NC(=O)c4ccco4)cc3s2)cc1	84%
Cc1ccc(Cl)cc1N1CCN(c2nc3ccccc3c3nc(-c4cccnc4)nn23)CC1	114%
CCCCOc1cccc(C(=O)Nc2cccc3ccc(C)nc23)c1	75%
Cc1cc(C)cc(NC(=O)CCCc2nc(-c3ccccc3Cl)no2)c1	89%
COc1cc(C(=O)NCc2nnnn2-c2ccc(C)c(C)c2)cc(OC)c1OC	98%
COCCNC(=O)CSc1nc2cc3c(cc2c(=O)n1CCCC(=O)NCc1ccc(OC)cc1)OCO3	84%
Cc1nn(CCC(=O)N2CCN(c3ccccc3)CC2)c(C)c1S(=O)(=O)N1CCCC1	-5% (active)
Cc1c(Cl)cccc1NC(=O)c1ccc2c(c1)CCCN2S(C)(=O)=O	70%
Cc1cccc(-c2nc3c(cnn3-c3ccccc3)c(=O)n2-c2cccc(Cl)c2)c1	44% (active)
CCCn1c(N)nc2c1c(=O)[nH]c(=O)n2C	71%
CCC(C)NC(=O)c1cccc(NC(=O)c2nsc3ccccc23)c1 (stereo not given)	74%
COc1cccc(C2=NN(C(C)=O)C(c3cn(-c4ccccc4)nc3-c3cccs3)C2)c1 (stereo not given)	170%
CC(=O)N1CCc2cc(Br)cc(S(=O)(=O)N3CCN(c4cccc(C)c4)C(C)C3)c21 (stereo not given)	74%
CCN1CCN(c2cc(C)c3cc(NC(=O)c4ccc(OC)c(OC)c4)ccc3n2)CC1	44% (active)

Source: PubChem BioAssay AID463173 (ICCB-Longwood Screening Facility, Harvard Medical School, 2010)
